Reference: PubChem BioAssay (NCATS)
Values joined by “and” are separate entries in the source; they are usually repeats but may differ in a detail not shown here. Identical values can stand only once. Inconclusive results are not listed. Entries that show only a call come without a potency. Active and inactive are the calls of the source. Unless noted, the call rests on the fitted dose curve; in most records, active means well fitted curve in the direction sought with a large enough effect; inconclusive means small, poorly fitted or top-dose-only effect, or another doubt; inactive means no such curve, though single readings can be large; an effect the other way counts as inactive or inconclusive.

Experiments:
[1] = Cell Viability - BJ (AID 421; calls by dose curve;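 further: potency means the concentration at half of the fitted maximal effect; cells exposed to compound for 40 hours at 37 °C before readout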); settings: BJ fibroblast viability, qHTS
Summary of the method: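 Quantitative HTS: ATP depletion in BJ cells after 40 hr compound exposure in complete culture medium, detected with CellTiter-Glo; AC50 from standard Hill fits.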

[2] = Cell Viability - Jurkat (AID 426;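 active means dose-dependent loss of cell ATP signal giving a full or clear fitted curve, ranked by lower potency value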;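 further: potency means the concentration at half of the fitted maximal effect; cells exposed to compound for 40 hours at 37 °C before ATP read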); settings: qHTS
Summary of the method: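 Seed 5000 Jurkat E6-1 cells/well; add compound; incubate 40 hr at 37 °C; add CellTiter-Glo; wait 20 min at room temperature; read luminescence. Fit concentration-response with Hill equation for AC50.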

[3] = Cell Viability - Hek293 (AID 427;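 active means compounds whose dose-response curve shows a full or clear partial loss of cell viability, called from curve shape rather than a numeric limit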;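 further: potency means the concentration at half of the fitted maximal effect; cells exposed to compound for 40 hours at 37 °C before reading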); settings: qHTS
Summary of the method: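 AC50 values derive from Hill-modelled concentration-response of ATP-based luminescence, normalized between DMSO-only and 100 uM tamoxifen controls. Cells were exposed in complete culture medium for 40 hr at 37 °C before detection.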

[4] = Cell Viability - SK-N-SH (AID 435; calls by dose curve;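 further: potency means the concentration at half of the fitted maximal effect; compound exposure lasted 40 h at 37 °C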); settings: SK-N-SH neuroblastoma cell viability qHTS
Summary of the method: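 CellTiter-Glo ATP luminescence, 20 min RT read; cells pre-plated 5 hr, compound 40 hr at 37 °C, 1500 cells/well, complete medium. Normalized DMSO = 0, 100 uM tamoxifen = 100% inhibition; Hill-fit AC50.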

[5] = Cell Viability - HUV-EC-C (AID 542); settings: HUV-EC-C endothelial cell viability, qHTS; series mostly up to 92.2 µM;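 further: cells exposed to compound for 40 hours; nearly all actives have a fitted effect of over 35% in size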
Summary of the method: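 Decrease in cellular ATP, quantified by luciferase luminescence, reflects toxicity in normal human vascular endothelial HUV-EC-C cells given compound for 40 hr in complete culture medium. Values are AC50s from concentration-response curves.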

[6] = Cell Viability - H-4-II-E (AID 543); settings: H-4-II-E rat hepatoma viability; series mostly up to 92.2 µM;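 further: cells exposed to compound for 40 hours; nearly all actives have a fitted effect of over 35% in size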
Summary of the method: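 Here, cytotoxicity is measured in the rat hepatoma line H-4-II-E as loss of intracellular ATP after 40 hr compound treatment, detected by luciferase luminescence.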

[7] = Cell Viability - Renal Proximal Tubule (AID 545); settings: renal proximal tubule cells viability; series mostly up to 91.7 µM;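 further: cells exposed to compound for 40 hours; nearly all actives have a fitted effect of over 40% in size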
Summary of the method: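 Rat kidney proximal tubule cells, freshly isolated; 1000 cells/well, 5 hr settle, compound 40 hr 37 °C. CellTiter-Glo 20 min RT, luminescence read. AC50 by standard Hill fit.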

[8] = Cell Viability - LYMP2-015 (AID 971); settings: LYMP2-015 lymphoblastoid cell viability; series mostly up to 92.2 µM;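 further: cells exposed to compound for 24 h; nearly all actives have a fitted effect of over 55% in size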
Summary of the method: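 Acute toxicity was scored as a concentration-dependent drop in intracellular ATP in lymphoblastoid cells after 24 hr compound exposure in complete medium. Detection used CellTiter-Glo luciferase luminescence.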

[9] = Cell Viability - LYMP2-019 (AID 973); settings: LYMP2-019 lymphoblastoid cell line viability; series mostly up to 92.2 µM;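 further: cells exposed to compound for 24 h at 37 °C; nearly all actives have a fitted effect of over 55% in size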
Summary of the method: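 Cells plated at 2500/well and allowed 5 hr at 37 C before compound addition. After 24 hr incubation, CellTiter-Glo reagent was added, plates sat 30 min at room temperature, and luminescence was recorded.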

[10] = Cell Viability - LYMP2-012 (AID 982); settings: LYMP2-012 lymphoblastoid cell viability qHTS; series mostly up to 92.2 µM;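 further: cellular ATP by luciferase luminescence where a drop means cytotoxicity; cells exposed to compound for one day before reading; nearly all actives have a fitted effect of over 55% in size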
[11] = Cell Viability - LYMP2-020 (AID 986); settings: series mostly up to 92.2 µM;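 further: cells exposed to compound for 24 h at 37 °C; nearly all actives have a fitted effect of over 55% in size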
Summary of the method: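 Acute cytotoxicity in a human lymphoblastoid line is scored as a concentration-dependent fall in cellular ATP after 24 hr at 37 C in complete medium. The positive control is tetraoctylammonium bromide, and potency is given as Hill-fit AC50.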

[12] = Cell Viability - LYMP2-022 (AID 987); settings: LYMP2-022 lymphoblastoid cell viability; series mostly up to 92.2 µM; further: nearly all actives have a fitted effect of over 55% in size
Summary of the method: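 Acute toxicity in a human lymphoblastoid line is scored as decreased intracellular ATP after 24 hr compound treatment at 37 C. ATP is measured by CellTiter-Glo luminescence; curves are fitted with the Hill equation to give AC50.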

[13] = Cell Viability - LYMP2-026 (AID 989); settings: LYMP2-026 lymphoblastoid cell viability, qHTS; series mostly up to 92.2 µM;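 further: cells exposed to compound for 24 h at 37 °C; nearly all actives have a fitted effect of over 50% in size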
Summary of the method: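 Concentration-dependent loss of intracellular ATP in human lymphoblastoid cells after 24 hr at 37 C, quantified by luciferase luminescence. AC50 derived from standard Hill equation.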

[14] = Cell Viability - LYMP1-002 - Assay at 40 hr (AID 994); settings: LYMP1-002 lymphoblastoid cell viability; series mostly up to 92.2 µM; further: nearly all actives have a fitted effect of over 60% in size
Summary of the method: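 Viability in the human lymphoblastoid line was measured as intracellular ATP via CellTiter-Glo after 40 hr compound exposure. Tetraoctylammonium bromide served as positive control.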

[15] = qHTS assay for small molecule agonists of retinoid X receptor alpha signaling (AID 588544; calls by dose curve); settings: HEK293T RXRa-UAS-bla, beta-lactamase reporter, 18 h; 530 nm emission
[16] = target: Retinoic acid receptor RXR-alpha (Homo sapiens) (UniProt P19793); assay: as above; settings: HEK293T RXRa-UAS-bla, beta-lactamase reporter, 18 h; series mostly up to 76.7 µM
Retinoic acid receptor RXR-alpha (Homo sapiens), sequence (P19793 whole entry, looked up): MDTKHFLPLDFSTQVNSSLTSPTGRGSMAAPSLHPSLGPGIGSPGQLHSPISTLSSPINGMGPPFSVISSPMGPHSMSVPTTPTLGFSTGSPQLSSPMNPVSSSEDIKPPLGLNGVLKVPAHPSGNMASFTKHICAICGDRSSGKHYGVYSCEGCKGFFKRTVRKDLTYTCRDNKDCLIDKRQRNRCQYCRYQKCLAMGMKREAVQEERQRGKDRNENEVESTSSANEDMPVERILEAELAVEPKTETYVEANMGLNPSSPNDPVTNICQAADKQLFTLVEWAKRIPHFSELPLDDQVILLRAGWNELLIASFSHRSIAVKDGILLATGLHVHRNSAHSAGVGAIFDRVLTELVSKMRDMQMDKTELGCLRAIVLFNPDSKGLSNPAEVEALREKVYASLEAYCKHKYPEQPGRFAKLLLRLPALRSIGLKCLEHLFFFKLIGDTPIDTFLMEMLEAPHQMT

[17] = target: Thyroid hormone receptor beta (Homo sapiens) (UniProt P10828); assay: qHTS assay for small molecule agonists of thyroid hormone receptor beta signaling (AID 588545; calls by dose curve); settings: TR-UAS-bla GripTite HEK 293, beta-lactamase ratio, agonist mode, 18 h; series mostly up to 76.7 µM
Thyroid hormone receptor beta (Homo sapiens), sequence (P10828 whole entry, looked up): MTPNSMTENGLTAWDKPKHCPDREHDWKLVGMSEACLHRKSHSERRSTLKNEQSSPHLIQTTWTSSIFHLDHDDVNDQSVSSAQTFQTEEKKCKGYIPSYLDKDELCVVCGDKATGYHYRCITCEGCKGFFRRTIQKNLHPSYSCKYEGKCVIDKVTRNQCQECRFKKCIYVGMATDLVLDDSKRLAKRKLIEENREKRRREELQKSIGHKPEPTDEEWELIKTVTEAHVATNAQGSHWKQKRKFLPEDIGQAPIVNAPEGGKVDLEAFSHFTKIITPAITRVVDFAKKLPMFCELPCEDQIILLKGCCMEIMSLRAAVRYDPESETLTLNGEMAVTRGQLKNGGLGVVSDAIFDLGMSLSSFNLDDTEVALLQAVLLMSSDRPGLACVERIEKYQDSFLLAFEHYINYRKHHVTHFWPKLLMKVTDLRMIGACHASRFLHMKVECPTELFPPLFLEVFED
Summary of the method: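 Beta-lactamase reporter activity under TR response element control is measured in HEK 293 cells after 18 hrs compound exposure. Signal is ratiometric CCF4 fluorescence, 460/530 nm.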

[18] = qHTS assay for small molecule antagonists of retinoid X receptor alpha signaling (AID 588546; active means well fitted inhibition curve with a large enough effect in the signal ratio, with a control signal flat, not every such curve was filed as active; the % refers to the signal ratio;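 further: cells stimulated with 9-cis-retinoic acid as agonist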); settings: HEK293T RXRa-UAS-bla, beta-lactamase ratio, antagonist mode; measured here: W530 green channel, cytotoxicity proxy
Summary of the method: (§1)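 Beta-lactamase reporter inhibition, read as CCF4 fluorescence ratio (ex 405, em 460/530 nm) after 2 h at RT. HEK293T UAS-bla cells, 2500/well, were stimulated with 9-cis-RA at 500 or 100 nM final alongside test compound for 18 h at 37 C.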

[19] = target: Retinoic acid receptor RXR-alpha (Homo sapiens) (UniProt P19793); assay: as above; settings: HEK293T RXRa-UAS-bla, beta-lactamase ratio, antagonist mode
Summary of the method: as §1

[20] = target: Voltage-gated inwardly rectifying potassium channel KCNH2 (Homo sapiens) (UniProt Q12809); assay: qHTS Assay for Small Molecule Inhibitors of the Human hERG Channel Activity (AID 588834); settings: U2OS BacMam hERG, FluxOR thallium flux fluorescence; series mostly up to 92.2 µM;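 further: top concentration of the series differs between compounds; lower thallium flux fluorescence means stronger hERG block; nearly all actives have a fitted effect of over 50% in size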
Voltage-gated inwardly rectifying potassium channel KCNH2 (Homo sapiens), sequence (Q12809 whole entry, looked up): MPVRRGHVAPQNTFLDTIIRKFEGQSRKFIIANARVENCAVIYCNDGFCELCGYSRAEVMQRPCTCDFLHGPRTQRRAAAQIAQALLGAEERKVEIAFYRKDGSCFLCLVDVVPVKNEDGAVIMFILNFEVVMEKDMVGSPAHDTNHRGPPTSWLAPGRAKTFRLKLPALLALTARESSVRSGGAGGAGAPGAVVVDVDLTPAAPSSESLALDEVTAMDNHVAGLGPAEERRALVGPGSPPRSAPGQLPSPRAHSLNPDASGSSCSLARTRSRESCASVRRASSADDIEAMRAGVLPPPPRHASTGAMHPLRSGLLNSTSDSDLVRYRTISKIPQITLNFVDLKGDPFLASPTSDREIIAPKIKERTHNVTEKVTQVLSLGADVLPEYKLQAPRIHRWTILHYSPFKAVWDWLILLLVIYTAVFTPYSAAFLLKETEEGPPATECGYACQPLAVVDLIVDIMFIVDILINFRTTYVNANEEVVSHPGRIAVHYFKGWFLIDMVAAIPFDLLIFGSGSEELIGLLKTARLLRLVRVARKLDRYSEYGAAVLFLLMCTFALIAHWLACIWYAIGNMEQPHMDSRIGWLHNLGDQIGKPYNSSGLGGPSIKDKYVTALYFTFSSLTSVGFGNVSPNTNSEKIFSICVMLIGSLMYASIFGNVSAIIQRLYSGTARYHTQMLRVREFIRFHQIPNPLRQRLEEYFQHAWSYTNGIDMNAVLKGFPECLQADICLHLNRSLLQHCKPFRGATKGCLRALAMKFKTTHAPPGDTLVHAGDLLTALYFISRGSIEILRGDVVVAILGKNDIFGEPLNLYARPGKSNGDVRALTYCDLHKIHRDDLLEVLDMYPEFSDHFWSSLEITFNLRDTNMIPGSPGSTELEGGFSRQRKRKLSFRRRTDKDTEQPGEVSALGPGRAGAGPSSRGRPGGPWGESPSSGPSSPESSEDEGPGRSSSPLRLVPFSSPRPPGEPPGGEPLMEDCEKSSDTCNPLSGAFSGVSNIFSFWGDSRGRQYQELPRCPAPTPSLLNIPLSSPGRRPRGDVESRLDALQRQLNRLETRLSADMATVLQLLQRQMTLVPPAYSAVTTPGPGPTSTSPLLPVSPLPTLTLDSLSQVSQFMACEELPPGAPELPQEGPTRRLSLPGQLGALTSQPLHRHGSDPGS
Summary of the method: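 Concentration-response qHTS measuring drop in thallium-sensitive dye signal. U2OS cells carrying BacMam hERG; compound exposure ~10 min, then stimulation buffer and 2 min read at 1 sec intervals.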

| SMILES | Potency [1] | Potency [2] | Potency [3] | Potency [4] | Potency [5] | Potency [6] | outcome [7] | Potency [8] | Potency [9] | Potency [10] | Potency [11] | Potency [12] | Potency [13] | Potency [14] | max response [15] | outcome [16] | Potency [17] | max response [18] | max response [19] | Potency [20] |
| --- | --- | --- | --- | --- | --- | --- | --- | --- | --- | --- | --- | --- | --- | --- | --- | --- | --- | --- | --- | --- |
| ClCC(Br)CBr (stereo not given) | > 92 µM (inactive) | > 92 µM (inactive) | > 92 µM (inactive) | > 92 µM (inactive) | inactive | inactive | inactive | inactive | inactive | inactive | inactive | inactive | inactive | inactive | -9.36% | inactive | inactive | -1.84% | 13.4% (inactive) | inactive |
| S=c1[nH]c2ccccc2[nH]1 | > 92 µM (inactive) | > 92 µM (inactive) | > 92 µM (inactive) | > 92 µM (inactive) | inactive | inactive | inactive | inactive | inactive | inactive | inactive | inactive | inactive | inactive | 8.12% | inactive | inactive | -17.8% | 5.37% (inactive) | inactive |
| Clc1ccccc1 | > 92 µM (inactive) | > 92 µM (inactive) | > 92 µM (inactive) | > 92 µM (inactive) | inactive | inactive | inactive | inactive | inactive | inactive | inactive | inactive | inactive | inactive | -8.37% | inactive | inactive | -7.38% | -2.2% (inactive) | inactive |
| CC12CC1(C)C(=O)N(c1cc(Cl)cc(Cl)c1)C2=O (stereo not given) | > 92 µM (inactive) | > 92 µM (inactive) | > 92 µM (inactive) | > 92 µM (inactive) | inactive | inactive | inactive | inactive | inactive |  | inactive | inactive | inactive | inactive | -5.02% and -2.83% | inactive | inactive | 4.78% | -13.5% (inactive) | inactive |
| OCC(Cl)CCl (stereo not given) | > 92 µM (inactive) | > 92 µM (inactive) | > 92 µM (inactive) | > 92 µM (inactive) | inactive | inactive | inactive | inactive | inactive | inactive | inactive | inactive | inactive | inactive | -11.4% | inactive | inactive | -11.1% | -4.6% (inactive) | inactive |
| CC(C)OS(C)(=O)=O | > 92 µM (inactive) | > 92 µM (inactive) | > 92 µM (inactive) |  | inactive | inactive | inactive | inactive | inactive | inactive | inactive | inactive | inactive | inactive | -2.85% | inactive |  | 5.36% | 0.937% (inactive) | inactive |
| CCCN(CCC)c1c([N+](=O)[O-])cc(C(F)(F)F)cc1[N+](=O)[O-] | > 92 µM (inactive) | > 92 µM (inactive) | > 92 µM (inactive) | > 92 µM (inactive) | inactive | inactive | inactive | inactive | inactive | inactive | inactive | inactive | inactive | inactive | -17.3% and 1.94% | inactive | inactive | -6.59% and -3.08% | 0.285% (inactive) and -10.3% (inactive) |  |
| C=CCCC#N | > 92 µM (inactive) | > 92 µM (inactive) | > 92 µM (inactive) | > 92 µM (inactive) | inactive | inactive | inactive | inactive | inactive | inactive | inactive | inactive | inactive | inactive | -8.63% | inactive | inactive | -6.48% | 17.4% (inactive) | inactive |
| ClC(Cl)(Cl)C(Cl)(Cl)Cl | > 92 µM (inactive) | > 92 µM (inactive) | > 92 µM (inactive) | > 92 µM (inactive) | inactive | inactive | inactive | inactive | inactive | inactive | inactive | inactive | inactive | inactive | 0.0695% | inactive | inactive | -34.4% | 8.66% (inactive) |  |
| Cc1ccc(N)c(C)c1 | > 92 µM (inactive) | > 92 µM (inactive) | > 92 µM (inactive) | > 92 µM (inactive) | inactive | inactive | inactive | inactive | inactive | inactive | inactive | inactive | inactive | inactive | -7.75% | inactive | inactive | 1.29% | -1.52% (inactive) | inactive |
| COc1cc(-c2ccc(N)c(OC)c2)ccc1N | > 92 µM (inactive) | > 92 µM (inactive) | > 92 µM (inactive) | > 92 µM (inactive) | inactive | inactive | inactive | inactive | inactive | inactive | inactive | inactive | inactive | inactive | 8.08% and -9.67% | inactive | inactive | 0.0176% and -5.1% | -9.81% (inactive) and -21.9% (inactive) | inactive |
